# In the library only some 4.7% were active in any assay of this set; here they are far more common.
# D1 potentiator: enhances dopamine response at the human D1 receptor | AID 504651 | potentiation, % at 10 µM | P21728 | 0.036% of 360,000 active | HEK293 TREx D1 cells, calcium flux, dopamine EC20 potentiation; in the data active = potentiation above about 30%; note: 0% is about no effect
# TRHR enhancer: allosterically enhances the human TRH receptor. P34981. TRHR cells, fluo-8 calcium fluorescence, EC20 TRH enhancement. enhancement, % at 2 µM. 0.66% of 360,000 active. AID 493056; in the data active = enhancement above about 30%; note: 0% is about no effect
# Target sequence (P34981 whole entry, looked up): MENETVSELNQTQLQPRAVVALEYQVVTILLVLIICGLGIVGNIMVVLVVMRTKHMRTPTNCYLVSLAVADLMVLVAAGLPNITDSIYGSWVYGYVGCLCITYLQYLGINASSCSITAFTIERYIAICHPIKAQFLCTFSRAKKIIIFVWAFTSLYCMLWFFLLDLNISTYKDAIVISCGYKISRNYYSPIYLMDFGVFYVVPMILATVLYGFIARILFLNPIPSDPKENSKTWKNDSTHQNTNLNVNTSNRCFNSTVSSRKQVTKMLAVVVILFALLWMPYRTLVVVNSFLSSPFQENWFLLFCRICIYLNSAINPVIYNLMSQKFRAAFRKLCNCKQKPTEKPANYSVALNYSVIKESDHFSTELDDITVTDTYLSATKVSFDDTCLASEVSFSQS
#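 TRHR-expressing cells loaded with fluo-8 calcium dye were read kinetically (ex 480/em 530) during compound addition, then stimulated with an EC20 of TRH (10 nM final). Enhancement of the Gq-mediated intracellular calcium response was scored.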
# D1 antagonist: antagonists of human D1 dopamine receptor. HEK293 TREx D1 cells, calcium flux, dopamine EC80; hits give low values. activity change, negative = inhibition, % at 10 µM. 3.2% of 360,000 active. AID 504652; in the data active = activity change below about -30%; note: % is set by controls: 0 for no effect and ±100 for the full control effect
#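 Inducible Hek293 Trex D1 cells (tetracycline, overnight, 30 C). Calcium dye 30–90 min RT. Antagonist mode: EC80 dopamine added after 180 s compound read.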
# TRHR ag: agonists of human TRH receptor; TRHR cells, calcium flux fluo-8, FDSS agonist mode; activation, % at 2 µM; 0.18% of 360,000 active; AID 493084; note: 0% is about no effect
#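 TRHR-expressing cells, plated overnight in medium with 10% serum, were loaded with fluo-8 calcium dye at room temperature. After a 10 s baseline, library compound was pin-added and calcium release was recorded kinetically (ex 480/em 530) as agonist response.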
# D1 ag: human D1 receptor agonism; P21728; HEK293 T-REx D1 cells, calcium flux, agonist mode; activation, % at 2 µM; 1% of 360,000 active; AID 504660; note: 0% is about no effect
#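 Tetracycline-induced HEK293 TREx D1 cells, force-coupled to calcium signalling, were dye-loaded with a no-wash calcium kit. Compound was pin-added after a 10 s baseline. Fluorescence was read kinetically at 1 cycle/s for 180 s, with calcium rises flagged as agonism.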
# * marks the source's active call; other numbers are inactive results; x = not tested or not shown. Cut-off read from the data, not from the text of the source, unless noted: active = activation above about 30%; inactive = the rest.
SMILES,D1 potentiator,TRHR enhancer,D1 antagonist,TRHR ag,D1 ag
CCc1ccc(C2=NN(CCC(=O)NCCc3ccc(OC)c(OC)c3)C(=O)CC2)cc1,-4,-4,-17,-1,0
Cc1ccc(S(=O)(=O)NCCNC(=O)C2CCCNC2=O)cc1 (configuration not stated),-3,3,-46*,1,5
COc1ccc(CNC(=O)c2ccc3c(=O)n(-c4ccccc4)c(=O)[nH]c3c2)cc1,-1,3,-1,0,0
CN1CCC(N(C)S(=O)(=O)c2ccc(NC(=O)COc3ccc(Cl)cc3)cc2)CC1,-3,0,-18,2,48*
CCNc1nc(Oc2ccc(OCC(=O)OC)nn2)nc(N2CCOCC2)n1,2,4,3,0,0
Cc1cc2oc(C(=O)Nc3ccc(S(=O)(=O)N(C)Cc4ccccc4)cc3)cc(=O)c2cc1C,5,31*,1,0,1
Cc1cccc(/N=C/c2c(O)[nH]c3ccccc23)n1,-8,-6,-14,0,33*
C=CCc1c(C)nc2c(-c3ccccc3)cnn2c1N1CCOCC1,-8,-6,-32*,-1,1
Cn1nnnc1Sc1ncnc2scc(-c3ccccc3F)c12,-2,5,14,-1,0
O=C(Nc1ccccc1OCc1cc(=O)n2ccccc2n1)c1cccc(Br)c1,-4,-3,-10,1,-1
O=C(CN1CCN(Cc2ccc(Cl)cc2)C1=O)NCCCN1CCN(c2ccc(F)cc2)CC1,-3,10,-10,-1,4
O=C(CSc1ccccc1C(=O)NCc1ccccc1)NC1CCCCCCC1,-5,-7,-84*,-1,2
O=C1CC(c2ccc(Cl)c([N+](=O)[O-])c2)c2ccc3ccccc3c2N1 (configuration not stated),1,37*,6,-3,6
COCCNC(=O)c1c(N)n(-c2ccccc2)c2nc3ccccc3nc12,9,1,-1,0,3
O=C1CS/C(=N/N=C2CCCC2)N1,5,0,-48*,0,4
CC1(C)CC2CC(C)(CN2C(=O)c2ccccc2)C1 (configuration not stated),-4,-5,4,-1,0
COc1cccc(C(=O)Nc2ccc(C(=O)OCc3cc(=O)n4cc(C)sc4n3)cc2)c1,-1,-1,7,1,3
NNC(=O)c1ccc(N2CCc3ccccc32)c([N+](=O)[O-])c1,-2,-4,-33*,0,1
C/C(=C\C=C(C#N)C#N)c1cc(C#N)c(N)o1,-9,-6,21,11,63*
COc1ccc([C@H]2CC(=O)C=C(c3ccc(C)c(F)c3)C2)cc1,-2,0,-29,4,56*
CC(=O)N1N=C(c2ccc(Cl)cc2)OC1(C)C,4,34*,16,0,0
Cc1cccc(C)c1NC(=O)CNC(=O)c1ccc(COc2ccccc2)o1,4,-8,-1,0,1
Clc1ccccc1N=C1SCCS1,8,-3,7,-1,36*
CCN1CCN(c2ccccc2NC(=O)C(C)Oc2ccc(C(C)=O)cc2)CC1 (configuration not stated),-4,7,-49*,0,0
CCn1c(N2CCN(C(=S)NC)CC2)nc2ccccc21,-9,22,-32*,0,2
SMILES,D1 potentiator,TRHR enhancer,D1 antagonist,TRHR ag,D1 ag
CCS(=O)(=O)N1CCN(c2ccccc2)CC1,-1,32*,-4,0,1
C/C(=N\NC(=O)c1c[nH]c2ccccc12)c1ccc(C)o1,-5,2,-66*,1,0
CC1=C(C(=O)OCc2ccccc2)C(c2ccc(Cl)cc2Cl)NC(=O)N1CCCCCC(=O)O (configuration not stated),-4,-1,-27,-1,-2
O=C(Cn1nc(N2CCN(c3ccccc3)CC2)ccc1=O)NCc1ccccc1F,-3,-3,-37*,0,0
CCc1nc2ccccc2n1CC(=O)N1CCN(S(=O)(=O)c2cccc(C(F)(F)F)c2)CC1,-6,-15,-7,1,-1
Cc1nc2cc(-c3ccccc3)nn2c(C)c1CCC(=O)NCc1ccco1,x,1,-32*,-1,4
COc1cccc(NC(=O)CNC(=O)N2CC(=O)Nc3ccccc32)c1,-2,-1,-8,0,4
CN1CCN(c2ccc(NC(=O)c3cccc(OCc4ccccc4)c3)cc2)CC1,-8,3,-64*,-1,14
Cc1cc2c(s1)c1cnn(Cc3ccccc3F)c(=O)c1n2Cc1ccccc1F,15,-3,-3,1,3
O=C1c2ccccc2C(Nc2cccnc2)N1Cc1ccccc1 (configuration not stated),-2,2,-8,0,1
CCC(=O)OCc1c(C(F)(F)F)nn(C)c1Sc1ccc(Cl)cc1,-2,4,-33*,-1,19
CSc1nc(N)nc(SCCS(=O)(=O)c2ccc(Cl)cc2)c1C#N,-9,-2,-31*,1,3
COc1ccc(OC)c(NC(=O)c2nnn(Cc3ccccc3C)c2N)c1,3,2,-52*,-1,2
Cc1ccc(C=Nc2cccnc2N)cc1,13,-2,7,13,90*
O=C(Nc1ccc(F)cc1)c1oc2ccccc2c1NC(=O)C12CC3CC(CC(C3)C1)C2,-2,2,3,1,1
COc1cc(C(CC(=O)Nc2cccc(C(C)=O)c2)N2Cc3ccccc3C2=O)cc(OC)c1OC (configuration not stated),-1,0,14,0,-1
O=[N+]([O-])c1cc(/C=N\O)ccc1Oc1ccc(F)cc1,-4,-19,-53*,-1,1
CCC(=O)N1CCc2cc(Br)cc(S(=O)(=O)N3CCC(C(=O)Nc4cccc(C)c4)CC3)c21,-1,-11,4,0,6
Cc1cc(=O)[nH]c(SCC(=O)Nc2c(C)n(C)n(-c3ccccc3)c2=O)n1,x,-2,6,0,5
Nc1cnc(-c2ccccc2)nc1Cl,-5,-2,-39*,0,0
COc1ccccc1-c1nc2c(c(SCc3ccc(F)cc3Cl)n1)Cc1c(CO)cnc(C)c1O2,-1,1,4,0,1

# Screening results from PubChem.
